{"source": "paper PMC12670160", "about": "“A drug-repurposing screen of FDA- and EMA-approved drugs identifies two NF-κB inhibitors active against eumycetoma” (Journal of Antimicrobial Chemotherapy, 2025)", "note": "Counter-ions that a name gives are not always drawn. Screen size: about 5,300 compounds; about 130 (2.5%) showed an effect of 50% or more. For the sample, strong results were picked, then their nearest neighbours and some compounds at random."}
{"system": "M. mycetomatis strain mm55", "conditions": "primary screen, metabolic activity vs growth control; 96 h, 2 µM; inhibitor", "units": {"% viability": "%"}}
{"smiles": "Clc1ccc(C(Cn2ccnc2)OCc2csc3c(Cl)cccc23)c(Cl)c1", "note": "(centres unmarked) [ONC0005215, sertaconazole nitrate]", "% viability": 82}
{"smiles": "C=C[C@H]1C[N@@]2CC[C@H]1C[C@@H]2[C@@H](O)c1ccnc2ccc(OC)cc12", "note": "[ONC0003347, quinidine gluconate]", "% viability": 101.1}
{"smiles": "Cc1nnc(C(C)C)n1[C@@H]1C[C@H]2CC[C@@H](C1)N2CC[C@H](NC(=O)C1CCC(F)(F)CC1)c1ccccc1", "note": "[ONC0004641, maraviroc]", "% viability": 78.39}
{"smiles": "NCCCCCCCCCCNS(=O)(=O)c1cccc2c(Cl)cccc12", "note": "[ONC0002708, a7]", "% viability": 47.48}
{"smiles": "CN1C(=O)N[C@H](Cc2c[nH]c3c(Cl)cccc23)C1=O", "note": "[ONC0000938, necrostatin 2]", "% viability": 58.02}
{"smiles": "C[C@H](NC(=O)C(C)(C)Oc1ccc(C(F)(F)F)cn1)[C@@H](Cc1ccc(Cl)cc1)c1cccc(C#N)c1", "note": "[ONC0002066, taranabant]", "% viability": 72.16}
{"smiles": "N#C/C(=C1/SCC(c2ccccc2Cl)S1)n1ccnc1", "note": "(centres unmarked) [Lanoconazole]", "% viability": 3.92}
{"smiles": "CO[C@H]1C[C@H](O[C@H]2CC[C@@]3(C)[C@H](CC[C@@H]4[C@@H]3CC[C@]3(C)[C@@H](C5=CC(=O)OC5)[C@@H](OC(C)=O)C[C@]43O)C2)O[C@@H](C)[C@@H]1O", "note": "[ONC0000896, oleandrin]", "% viability": 70.17}
{"smiles": "COc1cc2c(c(OC)c1OC)-c1c(cc3c(c1OC)OCO3)C[C@H](C)[C@@H](C)C2", "note": "[ONC0005204, schisandrin b]", "% viability": 87.3}
{"smiles": "CC1=C(CCC(=O)O)c2cc3[nH]c(cc4nc(cc5[nH]c(cc1n2)c(C)c5C(C)O)C(C)=C4C(C)O)c(C)c3CCC(=O)O", "note": "(stereo not drawn) [ONC0002122, hematoporphyrin]", "% viability": 86.42}
{"smiles": "CCCCCCCCCCCCCCOC(=O)c1cccnc1", "note": "[ONC0003671, tetradecyl nicotinate]", "% viability": 79.3}
{"smiles": "O=C(O)c1ccccc1", "note": "[ONC0003100, benzoic acid]", "% viability": 90.48}
{"smiles": "Oc1ccc([C@H]2COc3cc(O)ccc3C2)cc1", "note": "[ONC0004406, equol]", "% viability": 119.9}
{"smiles": "CC1=CC(=O)NS(=O)(=O)O1", "note": "[ONC0005569, acesulfame potassium]", "% viability": 46}
{"smiles": "CCC(O)(CC(N)=O)c1ccccc1", "note": "(centres unmarked) [ONC0003599, 3hydroxy3phenylpentanamide]", "% viability": 105.2}
{"smiles": "Cc1cc(NC(=O)C2C(=O)c3ccccc3S(=O)(=O)N2C)no1", "note": "(centres unmarked) [ONC0002885, isoxicam]", "% viability": 123.7}
{"smiles": "O=C(Nc1c[nH]nc1-c1nc2cc(CN3CCOCC3)ccc2[nH]1)NC1CC1", "note": "[ONC0004692, at9283]", "% viability": 87.23}
{"smiles": "Cc1nc2cc(-n3ncc(C(=O)c4cc5ccccc5[nH]4)c3N)ccc2[nH]1", "note": "[ONC0004455, ch5183284 debio1347]", "% viability": 110.2}
{"smiles": "CCCCN1[C@@H]2CC[C@H]1C[C@@H](OC(c1ccc(F)cc1)c1ccc(F)cc1)C2", "note": "[ONC0003046, jhw007]", "% viability": 64.39}
{"smiles": "COC1/C=C/OC2(C)Oc3c(C)c(O)c4c(O)c(c(/C=N/N=C/N5CCCCC5)c(O)c4c3C2=O)NC(=O)/C(C)=C\\C=C\\C(C)C(O)C(C)C(O)C(C)C(OC(C)=O)C1C", "note": "(centres unmarked) [ONC0003798, fce22250]", "% viability": 33.52}
{"smiles": "N[C@@H](CC(=O)N1CCn2c(nnc2C(F)(F)F)C1)Cc1cc(F)c(F)cc1F", "note": "[ONC0004045, sitagliptin phosphate]", "% viability": 93.31}
{"smiles": "CNC(=O)c1ccc2c(c1)S(=O)(=O)c1ccccc1C2=O", "note": "[ONC0002375, bw616u]", "% viability": 76.21}
{"smiles": "N[C@H](Cc1ccccc1)C(=O)O", "note": "[ONC0002457, dphenylalanine]", "% viability": 101.3}
{"smiles": "COc1cc2c(Nc3ccc(NC(=O)c4ccccc4)cc3)ncnc2cc1OCCCN1CCOCC1", "note": "[ONC0003607, zm447439]", "% viability": 145.2}
{"smiles": "Cc1cc(C(=CNc2ccc(Cl)cc2)C(=O)Nc2ccc(Cl)cc2)on1", "note": "[ONC0000028, ccmi]", "% viability": 80.11}
{"smiles": "CC(COc1ccccc1)NC(C)[C@H](O)c1ccc(O)cc1", "note": "(some centres unmarked) [ONC0000598, isoxsuprine hydrochloride]", "% viability": 84.27}
{"smiles": "CNC[C@H](O)c1cccc(O)c1", "note": "[ONC0000459, lphenylephrine hydrochloride]", "% viability": 72.58}
{"smiles": "CCCCCCCCCCCCCCCCCC(=O)OCC(O)[C@H]1OC[C@H](O)[C@H]1O", "note": "(stereo partly drawn) [ONC0002989, sorbitanmonostearate]", "% viability": 79.74}
{"smiles": "CN1C(C(=O)Nc2ccccn2)C(=O)c2sccc2S1(=O)=O", "note": "(centres unmarked) [ONC0002886, tenoxicam]", "% viability": 126.3}
{"smiles": "Fc1ccc(-c2nc(-c3c(F)cccc3F)[nH]c2-c2ccncc2)cc1", "note": "[ONC0000887, ta01]", "% viability": 46.48}
{"smiles": "CC(C)(C)c1cc(C(C)(C)C)c2c(c1)C(O)(C(F)(F)F)C(=O)O2", "note": "(centres unmarked) [ONC0001539, racbhff]", "% viability": 123.7}
{"smiles": "C=Cc1c(C)c2cc3nc(c(CC(=O)O)c4[nH]c(cc5nc(cc1[nH]2)C(C)=C5CC)c(C)c4C(=O)O)C(CCC(=O)O)C3C", "note": "(stereo not drawn) [ONC0000409, chlorophyllin chlorin e6]", "% viability": 49.9}
{"smiles": "COc1ccccc1OCC(O)CNC(C)C", "note": "(centres unmarked) [ONC0003655, moprolol]", "% viability": 69.09}
{"smiles": "Cc1oc(=O)oc1COC(=O)C1=C([C@H]2CCCO2)S[C@@H]2[C@@H]([C@@H](C)O)C(=O)N12", "note": "[ONC0001072, faropenem daloxate]", "% viability": 41.67}
{"smiles": "Clc1ccc(C(Cn2ccnc2)OCc2ccsc2Cl)c(Cl)c1", "note": "(centres unmarked) [Tioconazole]", "% viability": 3.335}
{"smiles": "O=C(O)c1ccc[n+]([O-])c1", "note": "[ONC0005291, oxiniacic acid]", "% viability": 104}
{"smiles": "Nc1ccc(O)c(C(=O)O)c1", "note": "[ONC0002803, mesalamine lialda]", "% viability": 82.25}
{"smiles": "C=C1C(=O)O[C@@H]2[C@H]3O[C@]3(C)CC/C=C(\\C)CC[C@@H]12", "note": "[ONC0002950, parthenolidealternatestereo]", "% viability": 150.2}
{"smiles": "CC(Nc1ncnc2nc[nH]c12)c1cc2ccc(F)cc2nc1-c1ccccn1", "note": "(centres unmarked) [ONC0004426, amg319]", "% viability": 156.7}
{"smiles": "O=c1[nH]c2ccccc2n1C1CCN(CCCC(c2ccc(F)cc2)c2ccc(F)cc2)CC1", "note": "[ONC0000675, pimozide]", "% viability": 106.9}
{"smiles": "CC(=O)OC[C@H](N)C(=O)O.Cl", "note": "[ONC0000420, oacetyllserine hcl]", "% viability": 77.43}
{"smiles": "C[C@H]1CC2C([C@@H](O)C[C@@]3(C)C2CC[C@]3(O)C(=O)COC(=O)CCC(=O)O)[C@@]2(C)C=CC(=O)C=C12", "note": "(stereo partly drawn) [ONC0003156, methylprednisolone sodium succinate]", "% viability": 82.41}
{"smiles": "CC(=O)Nc1ccc(C(=O)NC(C)(C)C)cc1", "note": "[ONC0002880]", "% viability": 98.46}
{"smiles": "CC(C)[C@@H]1CC[C@@H](C)C[C@@H]1P(=O)(c1ccccc1)c1ccccc1", "note": "[ONC0003951, dpo1]", "% viability": 47.19}
{"smiles": "C=C[C@@]1(C)CC(=O)[C@]2(O)[C@@]3(C)[C@@H](O)CCC(C)(C)[C@@H]3[C@H](OC(=O)CCN(C)C)[C@H](OC(C)=O)[C@@]2(C)O1", "note": "[ONC0002915, colforsindaproate]", "% viability": 95.97}
{"smiles": "CCS(=O)(=O)N1CCC[C@@H]2CN3CCc4cc(OC)ccc4[C@@H]3C[C@@H]21", "note": "[ONC0002617, rs79948]", "% viability": 85.43}
{"smiles": "O=C1CCCCCCCCCCCCCCO1", "note": "[ONC0002133, oxacyclohexadecan2one]", "% viability": 71.7}
{"smiles": "CCCCCCOc1nsnc1C1=CCCN(C)C1.O=C(O)C(=O)O", "note": "[ONC0001841, xanomeline oxalate]", "% viability": 152.3}
{"smiles": "CCOC(=O)Nc1c[n+](N2CCOCC2)no1", "note": "[ONC0000636, molsidomine]", "% viability": 75.33}
{"smiles": "CCCN1CCO[C@@H]2c3cc(O)ccc3OC[C@H]21", "note": "[ONC0000309, pd128907]", "% viability": 42.57}
{"smiles": "FC(F)(F)c1ccccc1-n1ccnc1", "note": "[ONC0000025, trim]", "% viability": 101}
{"smiles": "CCCCC(=O)O[C@H]1CC[C@H]2[C@@H]3CCc4cc(O)ccc4[C@H]3CC[C@]12C", "note": "[ONC0000727, estradiol valerate]", "% viability": 49.76}
{"smiles": "CCOC(=O)c1c2c3c(cccc3[nH]c1=O)C(=O)c1ccccc1-2", "note": "[ONC0001061, nqdi1]", "% viability": 43.7}
{"smiles": "CC(=O)OCC1=C(C(=O)O)N2C(=O)[C@@H](NC(=O)CSC(=NC(C)C)NC(C)C)[C@H]2SC1", "note": "[ONC0003427, cefathiamidine]", "% viability": 77.15}
{"smiles": "CC(=O)Nc1ccccc1", "note": "[ONC0000688, acetanilide]", "% viability": 114.7}
{"smiles": "CCOc1cccc(NC(=O)c2ccc(N3CCCC3)c(C(F)(F)F)c2)c1", "note": "[ONC0001854, epptb]", "% viability": 85.67}
